# PubChem BioAssay (Tox21)
# Inconclusive results are not listed. Unmarked numbers belong to inactive results. The source made the active and inactive calls. Calls come from the whole dose curve; as a rule, active = well fitted activation curve with a large enough effect in the repeat runs; inconclusive = weak or mixed curves, or effect the other way; inactive = no such curve, though single readings can be large or run the other way.
# Test: qHTS assay to identify small molecule agonists of the retinoic acid receptor (RAR) signaling pathway (AID 1159553)
# Conditions: C3RL4 RARE luciferase reporter, agonist, 6 h; series mostly up to 73.3 µM; activation: at the top concentration
# Description: National Center for Advancing Translational Sciences [NCATS] NIH Chemical Genomics Center [NCGC] U.S. Environmental Protection Agency [EPA] National Institutes of Environmental Health Sciences [NIEHS] National Toxicology Program [NTP] Assay overview: All-trans Retinoic acid (atRA) is the potent natural metabolite of retinol and plays an important role in normal embryonic development and maintenance of cellular phenotype in adult animals. atRA is the activating ligand for the retinoic acid receptors (RARs) which form heterodimers with retinoid X receptors (RXRs) on the retinoic acid response element (RARE). Through activation of the RAR/RXRs nuclear receptors, atRA regulates the transcription of a large number of protein-coding genes and regulatory RNAs. Intracellular levels of atRA are controlled by the retinol signaling pathway (RSP) that regulates the biosynthesis and catabolism of atRA to maintain physiological levels. Chemicals that interfere with the RSP can cause abnormal intracellular levels of atRA and therefore are potential developmental toxicants. To assess compounds for the potential adverse effect on embryonic development through interfering with retinol signaling, a cell-based RARE luciferase reporter gene assay was used. C3RL4 cell line (OARSA/CFSAN/FDA, Laurel, MD) was used to screen Tox21 10K compound library for identifying activators of the RSP.
# Assay Protocol Summary: C3RL4 cells were seeded at 1,000/well in 5 uL of assay medium into white solid 1,536-well tissue culture plates (Greiner Bio-One North America Inc. Monroe, NC) using a Multidrop Combi (Thermo Scientific, Waltham, MA) dispenser. After incubation at 37 C and 5% CO2 for an overnight, 23 nL of compounds dissolved in DMSO, positive control or DMSO only were transferred by a Pintool station (Kalypsys, San Diego, CA). After 6 hr incubation at 37 C and 5% CO2, 5 uL of Amplite Luciferase reagent (AAT Bioquest Inc. Sunnyvale, CA) was added to each assay plate using a Flying Reagent Dispenser (FRD) (Aurora Discovery, San Diego, CA). Luminescence was quantified on a ViewLux plate reader (PerkinElmer, Waltham, MA) after 30 min incubation at room temperature.
# % is set by controls: 0 for no effect and ±100 for the full control effect; potency is the fitted concentration of half-maximal effect.
SMILES,activation,Potency
Cc1onc(-c2c(Cl)cccc2Cl)c1C(=O)N[C@@H]1C(=O)N2[C@@H]1SC(C)(C)[C@@H]2C(=O)O,-4.07%,
CC(=O)SC[C@@H](Cc1ccccc1)C(=O)NCC(=O)OCc1ccccc1,-0.332%,
S=c1[nH]c2ccccc2s1,,8.63 µM (active)
CC(C)(C)C(=O)OCOC(=O)[C@@H]1N2C(=O)[C@@H](NC(=O)[C@H](N)c3ccccc3)[C@H]2SC1(C)C,-3.78%,
Cc1[nH]cnc1C[C@H]1CCc2c(C)c3ccccc3n2C1=O,-2.3%,
COC(=O)C1=C(C)NC(C)=C(C(=O)OCC(C)C)C1c1ccccc1[N+](=O)[O-] (stereo not given),-6.44%,
CCCCN1CCCC[C@H]1C(=O)Nc1c(C)cccc1C,0.478%,
CCOc1ccc2nc3cc(N)ccc3c(N)c2c1,8.55%,
CCN(C(=O)c1cc(C)cc(OC[C@H](C)Nc2ccncc2)c1)C(C)C,-0.38%,
N#CC1(c2ccc(F)cc2)CCC(=O)CC1,2.75%,
O=C(NO)C1(NS(=O)(=O)c2ccc(Oc3ccc(F)cc3)cc2)CCOCC1,0.741%,
NC(=O)NS(=O)(=O)c1ccc(N)cc1,1.4%,
CCN(C(=O)N(CC)c1ccccc1)c1ccccc1,-3.61%,
CCc1oc2ccccc2c1C(=O)c1cc(Br)c(O)c(Br)c1,-3.87%,
COc1ccc(-c2ccc3cc(C(=O)O)ccc3c2)cc1C12CC3CC(CC(C3)C1)C2,,0.0298 µM (active)
CN(C)[C@@H]1C(=O)C(C(N)=O)=C(O)[C@@]2(O)C(=O)C3=C(O)c4c(O)ccc(Cl)c4[C@@H](O)[C@H]3C[C@@H]12,-2.12%,
C=CC(=O)OCC(CO)(COCC(COC(=O)C=C)(COC(=O)C=C)COC(=O)C=C)COC(=O)C=C,,0.957 µM (active)
Fc1ccc([C@@H]2CCNC[C@H]2COc2ccc3c(c2)OCO3)cc1,-8.03%,
Cc1ccc(-n2nc(C(C)(C)C)cc2NC(=O)Nc2ccc(OCCN3CCOCC3)c3ccccc23)cc1,,18.8 µM (active)
COc1ccc(C(=O)/C(Br)=C\C(=O)O)cc1,,27.3 µM (active)

SMILES,activation,Potency
Cc1oc(-c2ccccc2)nc1CCC(=O)c1ccc(CC2SC(=O)NC2=O)cc1 (stereo not given),-0.15%,
CCC(N)(CO)CO,-1.88% [at 94.8 µM],
CN(C)[C@@H]1C(=O)C(C(N)=O)=C(O)[C@@]2(O)C(=O)C3=C(O)c4c(O)cccc4C[C@H]3C[C@@H]12,-5.15%,
CCOC(=O)O[C@]1(C(=O)OCCl)CC[C@H]2[C@@H]3CCC4=CC(=O)C=C[C@]4(C)[C@H]3[C@@H](O)C[C@@]21C,-11.5%,
O=c1[nH]cnc2nc[nH]c12,1%,
O=c1cc(-c2ccc(O)cc2)oc2cc(O)cc(O)c12,,1.56 µM (active)
C[n+]1ccn(Cc2ccccc2)c1,0.584%,
COc1cc(/C=C/C(=O)O[C@H]2CC[C@]34C[C@]35CC[C@]3(C)[C@@H]([C@H](C)CCC=C(C)C)CC[C@@]3(C)[C@@H]5CC[C@H]4C2(C)C)ccc1O,-8.89%,
O=C1Cc2cc(CCN3CCN(c4nsc5ccccc45)CC3)c(Cl)cc2N1,-5.75%,
CCCCCOc1ccccc1/C(=C\SC)n1ccnc1,,33.5 µM (active)
O=[N+]([O-])c1ccccc1Nc1ccccc1,2.4%,
CCCCCCCCOc1ccccc1C(=O)Nc1ccc(C(=O)OCC[N+](C)(CC)CC)cc1,-6.59%,
C1CCCC1,2.76%,
CCOC(=O)/C=C(C)/C=C/C=C(C)/C=C/c1c(C)cc(OC)c(C)c1C,,0.531 µM (active)
CCCCCCCCOC(=O)c1ccc(O)cc1,,inactive
O=C(N/N=C/c1ccccc1O)c1ccncc1,,29.8 µM (active)
CCCCCOC(=O)CCCC,0.565%,
Nc1nc2ccccc2n1Cc1ccc(F)cc1,-16.1%,
O=c1c(-c2ccccc2)c1-c1ccccc1,-22.8%,
CS(=O)(=O)CCNCc1ccc(-c2ccc3ncnc(Nc4ccc(OCc5cccc(F)c5)c(Cl)c4)c3c2)o1,-12%,
